In all, about 8,300 sequences were measured (“log2 fold change of degron read counts, EGFP-low vs EGFP+ sorted cells (limma voom), compound-induced degradation”: median about -1.1, highest 2% from about 3.2 on). The sample holds the highest values, similar sequences and a random draw of the others, so the mix is not that of the screen.
Biological target: T1, CRBN, Q96SW2
T1 chain: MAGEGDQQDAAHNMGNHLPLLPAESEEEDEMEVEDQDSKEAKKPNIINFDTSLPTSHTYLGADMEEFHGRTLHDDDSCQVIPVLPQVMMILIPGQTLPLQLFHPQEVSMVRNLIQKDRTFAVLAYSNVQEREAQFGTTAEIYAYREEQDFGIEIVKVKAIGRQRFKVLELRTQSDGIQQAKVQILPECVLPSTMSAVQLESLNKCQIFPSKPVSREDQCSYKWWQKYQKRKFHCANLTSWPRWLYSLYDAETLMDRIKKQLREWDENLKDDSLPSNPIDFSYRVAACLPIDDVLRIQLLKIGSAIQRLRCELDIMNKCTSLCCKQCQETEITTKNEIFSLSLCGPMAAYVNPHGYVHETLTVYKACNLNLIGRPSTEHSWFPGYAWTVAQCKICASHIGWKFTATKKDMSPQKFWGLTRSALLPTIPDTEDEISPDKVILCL
Experiment: log2 fold change of degron read counts, EGFP-low vs EGFP+ sorted cells (limma voom), compound-induced degradation; higher = more compound-induced degradation of the degron-EGFP fusion; degrons are variants of IKZF1/3 zinc finger 2; compound dose not given here
Conditions: Jurkat, 18 h

[1] = compound: compound 19 (5-tert-butyl-thalidomide)
[2] = compound: compound 22 (5-morpholino-thalidomide)
[3] = compound: compound 33 (diphenyl IMiD analogue)
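Note: pooled lentiviral library of zinc finger degron-EGFP fusions in mCherry-positive Jurkat cells, FACS-sorted after compound exposure, with degron abundance counted by next-generation sequencing.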

## FQCPICGHTFTQKGNLLRHIKL [46F_47Q_49P_50I_52G_53H_54T_55F_67L_, Q9UKT9]
[1]
  log2 fold change of degron read counts: -2.53
[2]
  log2 fold change of degron read counts: -2.01
[3]
  log2 fold change of degron read counts: -1.64
compound: thalidomide
  log2 fold change of degron read counts: 0.116

## FRCEVCGANFTQKGNLLRHIKL [46F_47R_49E_50V_52G_53A_54N_55F_67L_, Q9UKT9]
[1]
  log2 fold change of degron read counts: -1.19
[2]
  log2 fold change of degron read counts: -1.18
[3]
  log2 fold change of degron read counts: 1.07
compound: thalidomide
  log2 fold change of degron read counts: 0.852

## FHCPVCGADFTQKGNLLRHIKL [46F_47H_49P_50V_52G_53A_54D_55F_67L_, Q9UKT9]
[1]
  log2 fold change of degron read counts: -0.685
[2]
  log2 fold change of degron read counts: -1.25
[3]
  log2 fold change of degron read counts: 0.492
compound: thalidomide
  log2 fold change of degron read counts: -1.46

## FVCPICGRNFTQKGNLLRHIKL [46F_47V_49P_50I_52G_53R_54N_55F_67L_, Q9UKT9]
[1]
  log2 fold change of degron read counts: -1.5
[2]
  log2 fold change of degron read counts: 0.0165
[3]
  log2 fold change of degron read counts: -0.308
compound: thalidomide
  log2 fold change of degron read counts: 1.47

## FDCNICGAGFTQKGNLLRHIKL [46F_47D_49N_50I_52G_53A_54G_55F_67L_, Q9UKT9]
[1]
  log2 fold change of degron read counts: -0.56
[2]
  log2 fold change of degron read counts: -1.59
[3]
  log2 fold change of degron read counts: -0.734
compound: thalidomide
  log2 fold change of degron read counts: -0.131

## FGCNQCGRQFTQKGNLLRHIKL [46F_47G_49N_50Q_52G_53R_54Q_55F_67L_, Q9UKT9]
[1]
  log2 fold change of degron read counts: -1.78
[2]
  log2 fold change of degron read counts: -3.61
[3]
  log2 fold change of degron read counts: -1.87
compound: thalidomide
  log2 fold change of degron read counts: -1.99

## FECNQCGAQFTQKGNLLRHIKL [46F_47E_49N_50Q_52G_53A_54Q_55F_67L_, Q9UKT9]
[1]
  log2 fold change of degron read counts: -3.22
[2]
  log2 fold change of degron read counts: -3.17
[3]
  log2 fold change of degron read counts: -2.23
compound: thalidomide
  log2 fold change of degron read counts: -1.78

## FVCEVCGAVFTQKGNLLRHIKL [46F_47V_49E_50V_52G_53A_54V_55F_67L_, Q9UKT9]
[1]
  log2 fold change of degron read counts: -0.567
[2]
  log2 fold change of degron read counts: 1.18
[3]
  log2 fold change of degron read counts: 2.1
compound: thalidomide
  log2 fold change of degron read counts: 2.01

## FLCEVCGAVFTQKGNLLRHIKL [46F_47L_49E_50V_52G_53A_54V_55F_67L_, Q9UKT9]
[1]
  log2 fold change of degron read counts: -1.19
[2]
  log2 fold change of degron read counts: -1.32
[3]
  log2 fold change of degron read counts: 0.896
compound: thalidomide
  log2 fold change of degron read counts: 1.47

## FHCEVCGAVFTQKGNLLRHIKL [46F_47H_49E_50V_52G_53A_54V_55F_67L_, Q9UKT9]
[1]
  log2 fold change of degron read counts: 0.991
[2]
  log2 fold change of degron read counts: 1.24
[3]
  log2 fold change of degron read counts: 1.22
compound: thalidomide
  log2 fold change of degron read counts: -0.292

## FDCEVCGAVFTQKGNLLRHIKL [46F_47D_49E_50V_52G_53A_54V_55F_67L_, Q9UKT9]
[1]
  log2 fold change of degron read counts: -0.0916
[2]
  log2 fold change of degron read counts: -0.965
[3]
  log2 fold change of degron read counts: 0.432
compound: thalidomide
  log2 fold change of degron read counts: 0.0687

## FTCEVCGAVFTQKGNLLRHIKL [46F_47T_49E_50V_52G_53A_54V_55F_67L_, Q9UKT9]
[1]
  log2 fold change of degron read counts: -0.209
[2]
  log2 fold change of degron read counts: 1.43
[3]
  log2 fold change of degron read counts: 1.81
compound: thalidomide
  log2 fold change of degron read counts: 2.36

## FCCEVCGAVFTQKGNLLRHIKL [46F_47C_49E_50V_52G_53A_54V_55F_67L_, Q9UKT9]
[1]
  log2 fold change of degron read counts: 1.18
[2]
  log2 fold change of degron read counts: 1.8
[3]
  log2 fold change of degron read counts: 2.68
compound: thalidomide
  log2 fold change of degron read counts: 1.79

## FKCEVCGAVFTQKGNLLRHIKL [46F_47K_49E_50V_52G_53A_54V_55F_67L_, Q9UKT9]
[1]
  log2 fold change of degron read counts: -2.3
[2]
  log2 fold change of degron read counts: -3.46
[3]
  log2 fold change of degron read counts: -2.84
compound: thalidomide
  log2 fold change of degron read counts: -1.47

## FSCEVCGAVFTQKGNLLRHIKL [46F_47S_49E_50V_52G_53A_54V_55F_67L_, Q9UKT9]
[1]
  log2 fold change of degron read counts: 2.19
[2]
  log2 fold change of degron read counts: 1.99
[3]
  log2 fold change of degron read counts: 2.31
compound: thalidomide
  log2 fold change of degron read counts: 0.741

## FQCEVCGAVFTQKGNLLRHIKL [46F_47Q_49E_50V_52G_53A_54V_55F_67L_, Q9UKT9]
[1]
  log2 fold change of degron read counts: -0.43
[2]
  log2 fold change of degron read counts: 2.76
[3]
  log2 fold change of degron read counts: 2.39
compound: thalidomide
  log2 fold change of degron read counts: 3.71

## FFCEVCGAVFTQKGNLLRHIKL [46F_47F_49E_50V_52G_53A_54V_55F_67L_, Q9UKT9]
[1]
  log2 fold change of degron read counts: 2.87
[2]
  log2 fold change of degron read counts: 3.44
[3]
  log2 fold change of degron read counts: 1.92
compound: thalidomide
  log2 fold change of degron read counts: 1.04

## FACEVCGAVFTQKGNLLRHIKL [46F_47A_49E_50V_52G_53A_54V_55F_67L_, Q9UKT9]
[1]
  log2 fold change of degron read counts: 3.24
[2]
  log2 fold change of degron read counts: 2.04
[3]
  log2 fold change of degron read counts: 1.3
compound: thalidomide
  log2 fold change of degron read counts: 0.155

## FWCEVCGAVFTQKGNLLRHIKL [46F_47W_49E_50V_52G_53A_54V_55F_67L_, Q9UKT9]
[1]
  log2 fold change of degron read counts: 2.83
[2]
  log2 fold change of degron read counts: 3.43
[3]
  log2 fold change of degron read counts: 2.51
compound: thalidomide
  log2 fold change of degron read counts: 0.594

— the supplement of paper PMC12645437, “Orthogonal IMiD-Degron Pairs Induce Selective Protein Degradation in Cells” (ACS Chemical Biology, 2025)
